“And” between values parts separate entries of the source, which are not always exact repeats. Equal entries are not always repeated. Results filed as inconclusive are left out. Where a call stands in place of a potency, no number is given. Some structures have more than one record in an assay (separate samples or runs), and their calls can disagree. The source made the active and inactive calls. Calls come from the whole dose curve; as a rule, active = well fitted cell-killing curve with a large enough effect in the repeat runs; inconclusive = weak or mixed curves, or effect the other way; inactive = flat fitted curve, though single readings scatter.
Assay: qHTS assay to identify small molecule antagonists of the retinoid acid receptor (RAR) signaling pathway - cell viability counter screen (AID 1159551); note: nearly all actives have a fitted effect of over 35% in size
Conditions: C3RL4 cells viability, ATP luminescence (CellTiter-Glo), 6 h; series mostly up to 92.4 µM
Text: U.S. Tox21 Program National Center for Advancing Translational Sciences [NCATS] NIH Chemical Genomics Center [NCGC] U.S. Environmental Protection Agency [EPA] National Institutes of Environmental Health Sciences [NIEHS] National Toxicology Program [NTP] U.S. Food and Drug Administration [FDA] Tox21 Assay Overview: All-trans Retinoic acid (atRA) is the potent natural metabolite of retinol and plays an important role in normal embryonic development and maintenance of cellular phenotype in adult animals. atRA is the activating ligand for the retinoic acid receptors (RARs) which form heterodimers with retinoid X receptors (RXRs) on the retinoic acid response element (RARE). Through activation of the RAR/RXRs nuclear receptors, atRA regulates the transcription of a large number of protein-coding genes and regulatory RNAs. Intracellular levels of atRA are controlled by the retinol signaling pathway (RSP) that regulates the biosynthesis and catabolism of atRA to maintain physiological levels. Chemicals that interfere with the RSP can cause abnormal intracellular levels of atRA and therefore are potential developmental toxicants. To assess compounds for the potential adverse effect on embryonic development through interfering with retinol signaling, a cell-based RARE luciferase reporter gene assay was used. C3RL4 cell line (OARSA/CFSAN/FDA, Laurel, MD) was used to screen Tox21 10K compound library for identifying inhibitors of the RSP. Also cytotoxicity was assessed by determining the viability of cells based on the quantitation of ATP.
Tox21 Assay Protocol Summary: C3RL4 cells were seeded at 1,000/well in 4 uL of assay medium into white solid 1,536-well tissue culture plates (Greiner Bio-One North America Inc. Monroe, NC) using a Multidrop Combi (Thermo Scientific, Waltham, MA) dispenser. After incubation at 37 C and 5% CO2 for an overnight, 23 nL of compounds dissolved in DMSO, positive control or DMSO only were transferred by a Pintool station (Kalypsys, San Diego, CA). One ul of 1 uM (final concentration) of Retinol was added right after the compound addition by using a Flying Reagent Dispenser (FRD) (Aurora Discovery, San Diego, CA). After 6 hr incubation at 37 C and 5% CO2, 5 uL of CellTiter-Glo reagent (Promega Corporation, Madison, WI) was added to each assay plate using an FRD. Luminescence was quantified on a ViewLux plate reader (PerkinElmer, Waltham, MA) after 30 min incubation at room temperature.
Potency is the fitted concentration of half-maximal effect.

Structure (SMILES)	Potency
O=c1nc(O)n(Cl)c(=O)n1Cl	inactive
CCNc1nc(Cl)nc(NCC)n1	inactive
C[N+](C)(C)Cc1ccccc1	inactive
O=C(O)COc1ccc(Cl)cc1Cl	inactive
CCCCCCCCCCCCn1cc[n+](C)c1	49 µM (active) and inactive
OCCOc1ccccc1	inactive
CNC	inactive
O=[N+]([O-])c1ccccc1O	inactive
CCCC[n+]1ccc(C)cc1	inactive
CC(Cl)(Cl)C(=O)O	inactive
COc1ccc(N)cc1	inactive
Cc1cc(-c2ccc(N)c(C)c2)ccc1N	inactive
CC(=O)[O][Hg][c]1ccccc1	5.4 µM (active) and 13.7 µM (active) and 16.8 µM (active)
CCCCCC[n+]1ccccc1	inactive
Oc1ccccc1-c1ccccc1	inactive
O=C(O)c1nc(Cl)ccc1Cl	inactive
C=CCOC(Cn1ccnc1)c1ccc(Cl)cc1Cl (stereo not given)	inactive
O=P1(N(CCCl)CCCl)NCCCO1 (stereo not given)	inactive
O=C(O)CCl	inactive
CCCC[N+]1(C)CCCCC1	inactive

Structure (SMILES)	Potency
CCCC[n+]1ccccc1	inactive
CCC(=O)C(CC(C)N(C)C)(c1ccccc1)c1ccccc1 (stereo not given)	inactive
CC[N+]1(C)CCCC1	inactive
O=S(=O)(O)O	inactive
COP(=O)(OC)C(O)C(Cl)(Cl)Cl (stereo not given)	inactive
CCCCCCn1cc[n+](C)c1	inactive
CCCCCCCCCCCC(=O)O	inactive
Nc1ccc(Cl)cc1	inactive
CCCCCCCCCCCCCC[P+](CCCCCC)(CCCCCC)CCCCCC	27.4 µM (active) and 27.5 µM (active) and inactive
CCC[N+]1(C)CCCCC1	inactive
CC(=O)O	inactive
O=C(O)C(Cl)(Cl)Cl	inactive
C1CCC(NC2CCCCC2)CC1	inactive
O=c1[nH]c(=O)n(Cl)c(=O)n1Cl	inactive
CCCC[N+]1(C)CCCC1	inactive
Nc1ccccc1	inactive
COCC(=O)N(c1c(C)cccc1C)C(C)C(=O)OC (stereo not given)	inactive
Oc1cccc2cccnc12	inactive and 7.7 µM (active)
O=C(O)C(Cl)Cl	inactive
CC[N+](CC)(CC)CC	inactive
